Reference: ChEMBL document CHEMBL3988442, “University of Dundee, Small-Polar-MMV Screening Library” (2021)
Hit rate of the full screen: of about 48,000 compounds, about 13,000 (27%) showed an effect of 50% or more. The list shows a part of the results.

Tested on: Wolbachia pipientis
Assay: Anti-Wolbachia Cell-Based Screen
Type: functional
Parameters: scale not given: in the data most compounds retested in dose-response had high values
Details: 5 µM

Compared with `O=C(c1ccon1)N1CCc2ncnc(NCc3cccnc3)c2CC1`, `O=C(Cc1ccccc1)N1CCC2(CC1)CN(c1ncccn1)CCO2` is lower in “Percent Effect” value: -8.818% for the first, -17.85% for the second.

First: CN1CCN(c2cc(CNCc3cccc4c3OCO4)ccn2)CC1
Second: O=C(Cc1ccccn1)N1CCC2(CC1)CN(c1ccccn1)CCO2
The “Percent Effect” value of the first is higher: 11.73% for the first, 1.035% for the second.

Compared with `CC1CCCN(S(=O)(=O)NCCN/C(O)=C2/N=CC=CC2=O)C1` (stereo unspecified), `COCCNC(=O)Nc1ccc(C(=O)N2CCSCC2)cc1C` is lower in “Percent Effect” value: -6.366% for the first, -68.32% for the second.

Compared with `O=C(NCC1Cn2nnc(-c3ccncc3)c2CO1)c1ccsc1.O=C(O)C(F)(F)F` (stereo unspecified), `O=C(NC[C@H]1C[C@@H]2CN(C(=O)c3ccco3)C[C@@H]2O1)c1ccsc1` is higher in “Percent Effect” value: -1.201% for the first, 124.8% for the second.

Compared with `O=C(NC[C@@H]1C[C@@H]2CN(C(=O)CO)C[C@H]2O1)c1ccsc1`, `Cn1cccc1C(=O)NC[C@H]1C[C@@H]2CN(C(=O)c3ccco3)C[C@@H]2O1` is lower in “Percent Effect” value: 119.3% for the first, 102.1% for the second.

First: O=C(NC[C@H]1C[C@@H]2CN(C(=O)c3ccno3)C[C@@H]2O1)C1CCC1
Second: Cn1cccc1C(=O)NC[C@H]1C[C@@H]2CN(C(=O)c3ccno3)C[C@H]2O1
The “Percent Effect” value of the first is higher: 2.338% for the first, 1.866% for the second.

Going from `CN(C)C[C@H]1C[C@@H]2CN(C(=O)c3ccco3)C[C@@H]2O1` to `O=C(c1ccsc1)N1C[C@@H]2C[C@@H](c3nnc(C4CC4)o3)O[C@@H]2C1`, the “Percent Effect” value rises from -6.391% to 1.173%.

Compared with `CC(C)NC[C@@]1(COc2ccccc2)C[C@@H](O)[C@@H](O)C1.Cl`, `CC(=O)N1CCCN(C(=O)NC(C)c2csc3ccccc23)CC1` (stereo unspecified) is lower in “Percent Effect” value: 3.998% for the first, -8.175% for the second.

Compared with `N#Cc1ccc(N2CCCC2Cn2cncn2)nc1` (stereo unspecified), `Cl.NCC1CCCCN1C(=O)Cc1cccc(Cl)c1` (stereo unspecified) is lower in “Percent Effect” value: 6.543% for the first, -19.94% for the second.

Going from `COc1ccccc1C(C#N)NC(=O)c1cccc2c1oc(=O)n2C` (stereo unspecified) to `O=C(CN1C(=O)c2ccccc2C1=O)N1CCOC2(CCOCC2)C1`, the “Percent Effect” value rises from -5.303% to -3.799%.

First: O=C1N(Cc2cccc(F)c2F)CCCC1(O)CNC1CCCC1 (stereo unspecified)
Second: O=C(Cc1ccc(Cl)cc1)N1CCC(O)(C(F)(F)F)C1 (stereo unspecified)
The “Percent Effect” value of the first is higher: 4.204% for the first, -18.33% for the second.

First: O=C(CCc1ccc(Cl)cc1)N1CCC(O)(C(F)(F)F)C1 (stereo unspecified)
Second: NCCC(=O)N1CCC2(CC1)CN(C(=O)Cc1ccc(Cl)cc1)CCO2
The “Percent Effect” value of the first is lower: 8.106% for the first, 115.1% for the second.

First: NCCC(=O)N1CCC2(CC1)CN(C(=O)Cc1cccc(Cl)c1)CCO2
Second: NCC(=O)N1CCC2(CC1)CN(C(=O)Cc1ccc(Cl)cc1)CCO2
The “Percent Effect” value of the first is lower: 105.1% for the first, 111% for the second.
